Measured values from PubChem BioAssay (Tox21).
A number with no mark means an inactive call. Where a call stands in place of a potency, no number is given. Active and inactive are the calls of the source. Calls follow the shape of the full dose curve.

What follows are molecules tested against Thyrotropin-releasing hormone receptor (Homo sapiens) (UniProt P34981) (assay: qHTS assay to identify small molecule agonists of the thyrotropin-releasing hormone receptor (TRHR) signaling pathway (AID 1346891;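 also: HEK293 cells expressing TRHR with calcium dye readout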)). Settings: TRHR-HEK293 calcium fluorescence, agonist mode; series mostly up to 57.6 µM.
Description: National Center for Advancing Translational Sciences [NCATS] NIH Chemical Genomics Center [NCGC] U.S. Environmental Protection Agency [EPA] National Institutes of Environmental Health Sciences [NIEHS] National Toxicology Program [NTP] Assay overview: Thyrotropin-releasing hormone (TRH) receptor (TRHR) is a G-protein-coupled receptor which binds the tripeptide thyrotropin releasing hormone. TRHR is found in the brain and, when bound by TRH, acts (through phospholipase C) to increase intracellular inositol trisphosphate. It plays a crucial role in the anterior pituitary where it controls the synthesis and secretion of thyroid stimulating hormone and prolactin. The TRHR-Hek293 assay is a cell-based assay, and it has the potential to screen G protein-coupled receptors. A compound/drug can either activate (agonist) or suppress (antagonist) GPCRs that can be monitored by levels of intracellular calcium. Using this assay, the Tox21 10K compound library was screened to identify potential TRHR agonists.
Assay Protocol Summary: The TRHR-Hek293 cells were dispensed at 1500cells/4uL/well in 1536-well black-clear bottom plates using a Multidrop dispenser. After the assay plates were incubated at a 37 C/5% CO2 incubator for 18 hours, 4 uL of Dye-Loading Solution was added to each well. The plates were incubated at 37 C for 2 hours. For agonist mode, 23 nL of compounds dissolved in DMSO, positive controls or DMSO only was transferred to the assay plate by a pin tool. The fluorescence intensity in the plates was measured using FDSS 7000EX kinetic plate reader for 3 min at 1 sec intervals. Each test compound was measured at 15 concentrations and in triplicates.

Sequence of Thyrotropin-releasing hormone receptor (Homo sapiens) (P34981 whole entry, looked up): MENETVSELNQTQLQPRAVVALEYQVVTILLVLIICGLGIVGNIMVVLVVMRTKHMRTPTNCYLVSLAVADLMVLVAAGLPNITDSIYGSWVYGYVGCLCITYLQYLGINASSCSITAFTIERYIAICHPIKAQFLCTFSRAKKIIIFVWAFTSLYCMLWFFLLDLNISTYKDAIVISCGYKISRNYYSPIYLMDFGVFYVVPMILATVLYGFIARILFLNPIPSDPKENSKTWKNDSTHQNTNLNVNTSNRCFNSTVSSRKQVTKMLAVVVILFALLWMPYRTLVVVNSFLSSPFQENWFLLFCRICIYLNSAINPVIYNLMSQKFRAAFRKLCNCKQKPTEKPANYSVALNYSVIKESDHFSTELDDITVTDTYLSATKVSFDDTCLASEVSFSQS

Compound | Potency | activation
CCCC(=O)C(CC)Sc1ccoc1C (stereo not given) | inactive | –
O=C(O)Cc1ccccc1Oc1ccc(Cl)cc1Cl | inactive | –
Cc1ccc(Br)cc1 | inactive | –
CC(C)c1cc(C(C)C)cc(C(C)C)c1 | inactive | –
N=C(N)N | inactive | –
OCCC(F)(F)C(F)(F)C(F)(F)C(F)(F)C(F)(F)C(F)(F)F | inactive | –
CC1=C(O)C(=O)CO1 | inactive | –
CCOC(=O)CC(C(C)=O)C(C)=O | inactive | –
CCCCCCC(=O)c1ccccc1 | inactive | –
CC(C)C(=O)Nc1cccc(C2CN3CCSC3=N2)c1 (stereo not given) | inactive | –
CN(C)c1cc(NC(=O)CNC(C)(C)C)c(O)c2c1C[C@H]1C[C@H]3[C@H](N(C)C)C(=O)C(C(N)=O)=C(O)[C@@]3(O)C(=O)C1=C2O | inactive | –
N#Cc1ccccc1C#N | inactive | –
CC(C)(C)c1ccc(C(=O)CCCCl)cc1 | inactive | –
O=S(=O)(O)c1ccc(Cl)cc1 | inactive | –
COCCCOc1cc(C[C@@H](C[C@H](N)[C@@H](O)C[C@H](C(=O)NCC(C)(C)C(N)=O)C(C)C)C(C)C)ccc1OC | inactive | –
CCCCCCCCCCCBr | inactive | –
C/C(Cl)=C/CCl | inactive | –
Cc1ccc(S(=O)(=O)NC(=O)NN2CC3CCCC3C2)cc1 (stereo not given) | inactive | –
Cc1ccc2ccccc2n1 | inactive | –
c1coc(Cn2cccc2)c1 | inactive | –

Compound | Potency | activation
CC(=O)c1ccc(O)c(C(N)=O)c1 | inactive | –
NC[C@H]1O[C@H](O[C@H]2[C@H](O)[C@@H](O[C@H]3O[C@H](CO)[C@@H](O)[C@H](N)[C@H]3O)[C@H](N)C[C@@H]2N)[C@H](N)[C@@H](O)[C@@H]1O | – | -0.0664% [at 11.8 µM]
CCCCCCC(O)CO (stereo not given) | inactive | –
CC(C)=CCC/C(C)=C\C#N | inactive | –
CC(C)C[P+](C)(CC(C)C)CC(C)C | inactive | –
CC(C)(C)C(=O)CC(=O)C(C)(C)C | inactive | –
C=CCCCCCCCCOC(C)=O | inactive | –
CCN(CC)CC(=O)Oc1ccc(NC(C)=O)cc1 | inactive | –
O=Cc1ccc(C(=O)O)cc1 | inactive | –
NCC1CCC(C(=O)Oc2ccc(CCC(=O)O)cc2)CC1 (stereo not given) | inactive | –
O=C1c2ccccc2C(=O)N1CO | inactive | –
CCCCCCCCCCCCCCBr | inactive | –
CCC(C)(C)C | inactive | –
CC(C)CC(O)Cc1ccccc1 (stereo not given) | inactive | –
CCc1ncc(C)[nH]1 | inactive | –
CCN1CCN(C(=O)N[C@@H](C(=O)N[C@@H]2C(=O)N3C(C(=O)O)=C(CSc4nnnn4C)CS[C@H]23)c2ccc(O)cc2)C(=O)C1=O | inactive | –
O=c1[nH]c(=O)c2cn[nH]c2[nH]1 | inactive | –
CC[C@@]1(c2ccccc2)NC(=O)N(C)C1=O | inactive | –
Cc1cc(C)c(N)c(Cl)c1 | inactive | –
NC(=O)CC[C@@H](N)C(=O)O | inactive | –
